High-throughput results: PubChem BioAssay, National Center for Advancing Translational Sciences (NCATS)
SMN2 splice up = increases expression of the SMN2 splice variant; Potency, µM (series often up to 46.1 µM), for the others: at the top dose activity change, positive = activation, usual class: activators; HEK293 SMN2-luciferase splicing reporter, luminescence, 30-36 h; 210,000 tested, 2.8% active; further: % of control where 0% means no effect; nearly all actives have a fitted effect of over 55% in size
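HEK293 cells carry an SMN2 minigene-luciferase reporter in which exon 7 inclusion puts luciferase in frame. Cells were seeded at 2000 cells/well, attached for 10-12 hours, then exposed to compounds for 30-36 hours at 37C before ONE-Glo luminescence.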
ELG1 repair inh = ELG1-dependent DNA repair inhibition; HEK293T ELG1-luciferase reporter, luminescence, 16 h; DNA damage induced by 5-fluorouridine; Potency, µM (doses to about 46.1 µM), inactives show at the top dose activity change, negative = inhibition, actives largely listed as inhibitors; 330,000 tested, 2.3% active; further: on the % scale 0 is the no-effect control and ±100 the full control effect; nearly all actives have a fitted effect of over 55% in size
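Reporter activity after DNA damage by 5-fluorouridine is monitored. Compound-treated cells incubate 16 hr at 37 °C, then ONE-Glo is added for 30 min before luminescence reading.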
FLuc counter = inhibits or activates purified firefly luciferase, miR-21 counter-screen; P08659; purified FLuc, Km substrates, luminescence inhibition; Potency, µM (highest dose often 57.5 µM), inactives show at the top dose activity change, negative = inhibition, most hits filed as inhibitors; 360,000 tested, 6.9% active;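 further: plate controls were vehicle for no effect and reference inhibitor for full effect; nearly all actives have a fitted effect of over 55% in size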
Target sequence (P08659 whole entry, looked up): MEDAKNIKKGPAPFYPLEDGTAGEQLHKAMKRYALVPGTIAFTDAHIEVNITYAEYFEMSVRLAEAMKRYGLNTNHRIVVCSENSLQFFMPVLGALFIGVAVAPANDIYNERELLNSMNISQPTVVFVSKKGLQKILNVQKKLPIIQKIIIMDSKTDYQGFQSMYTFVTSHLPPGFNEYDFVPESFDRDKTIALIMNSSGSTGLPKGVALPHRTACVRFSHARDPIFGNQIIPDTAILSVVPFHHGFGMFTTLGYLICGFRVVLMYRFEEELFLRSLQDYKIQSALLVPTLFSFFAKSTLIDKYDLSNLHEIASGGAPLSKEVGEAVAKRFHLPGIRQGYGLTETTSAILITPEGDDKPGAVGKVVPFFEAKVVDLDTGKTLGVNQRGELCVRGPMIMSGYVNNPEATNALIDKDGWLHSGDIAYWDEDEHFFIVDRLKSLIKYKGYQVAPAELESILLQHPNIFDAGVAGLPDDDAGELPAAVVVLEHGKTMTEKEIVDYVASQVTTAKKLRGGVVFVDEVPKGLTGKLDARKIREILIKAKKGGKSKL
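Purified P. pyralis luciferase, 10 nM final, with Km-level 10 uM D-luciferin and 10 uM ATP in 50 mM Tris acetate pH 7.5, 10 mM Mg acetate, 0.01% Tween-20, 0.05% BSA; 6-point qHTS titration about 60 µM downward; luminescence read.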
Rab9 promoter act = activators of Rab9 promoter; Potency, µM (top dose mostly 9.22 µM), for the others: at the highest dose activation, negative = inhibition, usual class: activators; Huh7 Rab9 promoter-luciferase reporter, luminescence, 24 h; 320,000 tested, 2.8% active; AID 485297; further: % of control where 0% means no effect; nearly all actives have a fitted effect of over 60% in size
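Cell-based reporter: Huh7 stable for Rab9 promoter-driven luciferase, plated in reduced-serum medium with 10% FBS at 1500 cells/well, compound-treated 24 h at 37 °C, luminescence read after 10 min reagent.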
NPC1 promoter act = activators of NPC1 promoter; Huh7 NPC1 promoter luciferase reporter, 24 h; Potency, µM (series often up to 9.22 µM), inactives show at the highest dose activation, most hits filed as activators; 320,000 tested, 2.4% active; further: % of control where 0% means no effect; nearly all actives have a fitted effect of over 60% in size
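Luciferase expression driven by the NPC1 promoter was measured in stably transfected Huh7 cells after a 24 h compound incubation, using a luciferase reagent and a luminescence read.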
ELG1 genotoxic = genotoxicity induction in ELG1-luciferase HEK293T cells; HEK293T ELG1-luciferase reporter, luminescence, 16 h; Potency, µM (doses to about 46 µM), without a hit: top-dose activity change, positive = activation, most hits filed as activators; 330,000 tested, 1.3% active; further: % of control where 0% means no effect; nearly all actives have a fitted effect of over 60% in size
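Cells (2,000/well) expressing the ELG1-luciferase fusion are dosed by pin tool and kept 16 hr at 37 °C, 5% CO2. Signal comes from ONE-Glo luciferase reagent after 30 min at room temperature.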
* = called active by the depositor; ? = inconclusive; nt = not tested or not shown; [ ] = remark or other dose. Hits are enriched below; roughly 9.2% of the tested compounds scored in any of these assays. The call rests on the fitted dose curve; in most records, active means well fitted curve in the direction sought with a large enough effect; inconclusive means small, poorly fitted or top-dose-only effect, or another doubt; inactive means no such curve, though single readings can be large; an effect the other way counts as inactive or inconclusive. Potency means the concentration at half of the fitted maximal effect.

SMILES | SMN2 splice up | ELG1 repair inh | FLuc counter | Rab9 promoter act | NPC1 promoter act | ELG1 genotoxic
COc1ccc(-n2nc(C(=O)Nc3ccc(OC)c(OC)c3)c3c4ccccc4n(C)c3c2=O)cc1 | -4.2% | 8.2µM* | 4.0% | 0.4% | -1.4% | 17.5%
Cc1cc(C(F)F)nn1CC(=O)NC1C(=O)N2C(C(=O)O)=C(CSc3nnnn3C)CSC12 (stereo unspecified) | -30.8% | -1.1% | -2.2% | -6.1% | -1.4% | 2.9%
CN1C(=O)CSc2ccc(NC(=O)N3CCN(c4ccccn4)CC3)cc21 | -3.0% | ? | -5.4% | -8.0% | -5.0% | 0.4%
COCCN(C(=O)Cc1cccs1)C(C(=O)NC1CCCC1)c1cc(OC)c(OC)c(OC)c1 (stereo unspecified) | nt | ? | 4.78µM* | ? | ? | ?
CC(Oc1ccc(Cl)cc1Cl)C(=O)Nc1ncccn1 (stereo unspecified) | 2.6% | ? | ? | 4.7% | 6.3% | 8.9%
O=C(COc1ccc(Br)cc1Br)NC(=O)NC1CCCC1 | 14.1µM* | ? | 9.53µM* | 3.55µM* | 3.55µM* | ?
COc1ccc(C(=O)COC(=O)CCCC(=O)Nc2ccc(C(C)=O)cc2)cc1 | 9.1% | nt | 5.36µM* | nt | nt | nt
Cc1nn(CC(=O)NC2CCS(=O)(=O)C2)c(C)c1[N+](=O)[O-] (stereo unspecified) | nt | ? | nt | nt | nt | -0.2%
C/C(=C\C(=O)c1ccccc1)Nc1ccc2c(c1)OCO2 | 22.4µM* | ? | 3.79µM* | 3.98µM* | 2.82µM* | ?
Cc1csc(NC(=O)c2cc3c(s2)-c2ccccc2OC3)n1 | ? | ? | ? | ? | 3.55µM* | 16.7%
CCOC(=O)c1sc2ncn(CC(=O)Nc3ccc(OC)c(Cl)c3)c(=O)c2c1C | -9.4% | nt | 1.5% | nt | nt | nt
CCN(CC)c1ccc(/C=C/C(=O)C2C(=O)C=C(C)OC2=O)cc1 (stereo unspecified) | ? | ? | 8.49µM* | 2.82µM* | 1.58µM* | ?
Cc1cc(C(=O)COC(=O)C2CCN(C(=O)c3ccc(Cl)cc3)CC2)c(C)n1CC1CCCO1 (stereo unspecified) | 2.9% | 10.2% | 15.1µM* | 8.0% | -3.8% | 9.8%
CCC(CC)C(=O)Nc1cccc(C(=O)Nc2nccs2)c1 | -25.1% | ? | 0.0% | -2.2% | -3.8% | -6.7%
CC(NC(=O)c1ccco1)C(=O)N1CCc2ccccc2C1 (stereo unspecified) | 20.3% | ? | -16.8% | -11.3% | 7.3% | 8.0%
CCOC(=O)c1cnc2c(C(=O)OCC)cnn2c1N | nt | ? | ? | 3.98µM* | ? | 9.4%
Cc1ccc(-n2ncc(-c3nnc(SCC(=O)NC4CCCC4)o3)c2N)cc1C | -16.7% | 11.6µM* | ? | 18.0% | 0.0% | -15.6%
Cc1cccc(C)c1NC(=O)NCCc1c[nH]c2ccccc12 | -8.7% | nt | -4.6% | nt | nt | nt
CC[C@@H](C)CN1C(=O)N[C@@H](c2ccccc2)C(C(=O)OC)=C1C | 1.4%[9.22 µM] | nt | nt | nt | nt | nt
Cc1cccc(OCc2nnc(NC(=O)c3cccs3)s2)c1 | -19.7% | -2.2% | 5.2% | -1.3% | -2.3% | 2.6%
Cn1c(=O)[nH]c(=O)c2c1nc(CN1CCN(c3ccc(F)cc3)CC1)n2CCCc1ccccc1 | 6.7% | ? | 1.8% | -3.3% | 1.6% | -2.4%
C(=N\Nc1cc(N2CCCCC2)ncn1)/c1ccco1 | nt | ? | 4.78µM* | ? | ? | ?
CCOC(=O)c1c(NC(=O)c2ccc(C)cc2)sc2c1CC(C)(C)OC2 | -22.9% | 8.2µM* | -3.6% | 2.2% | -0.7% | -2.7%
Cn1cc(S(=O)(=O)N2CCOCC2)cc1C(=O)Nc1cccc(C#N)c1 | nt | nt | 3.5% | nt | nt | nt
C=CCSc1n[nH]c(-c2ccc(OC)cc2)n1 | 14.1µM* | ? | 15.1µM* | 2µM* | 2.82µM* | 3.26µM*
SMILES | SMN2 splice up | ELG1 repair inh | FLuc counter | Rab9 promoter act | NPC1 promoter act | ELG1 genotoxic
Cc1cc(N2CCOCC2)nc2ccc(NC(=O)CCC(=O)N3CCN(c4ccc(F)cc4)CC3)cc12 | nt | ? | 19µM* | ? | 24.7% | -1.6%
Cc1nnc(SCC(=O)Nc2nsc(-c3ccc(C(C)(C)C)cc3)n2)s1 | 11.2µM* | ? | 10.7µM* | 1.41µM* | 1.41µM* | 3.26µM*
CC1c2nc3ccccc3n2C(CC(=O)NC2CC2)C(=O)N1Cc1ccccc1 (stereo unspecified) | 0.3% | -7.2% | 3.7% | -1.0% | -1.8% | 0.0%
Cc1cc(NC(=O)c2ccc(NC(=O)C(C)Oc3ccccc3)cc2)no1 (stereo unspecified) | 1.2% | -24.3% | -0.3% | 2.3% | 0.6% | -2.6%
COc1cc(Cl)ccc1OCc1cc(C(=O)NCC(C)(C)N2CCOCC2)no1 | nt | ? | 15.1µM* | 28.7% | 22.6% | 13.2%
CCN1C(=C2C(=O)c3ccccc3C2=O)C=Cc2ccccc21 | -1.9% | 17.3% | ? | 8.8% | 9.6% | ?
CC(C)Sc1nc(N)nc(-c2cccs2)c1C#N | 17.8µM* | ? | 16.9µM* | 2.82µM* | ? | ?
COc1ccc(-c2cc(-c3ccccc3)nc(SCC(=O)Nc3nccs3)c2C#N)cc1 | nt | ? | 13.5µM* | -3.8% | -1.0% | -1.6%
Cc1cccc(C)c1OCc1cc(C(=O)N(Cc2c(C)nn(C)c2C)C2CC2)no1 | nt | ? | 0.1% | -7.5% | -10.0% | -6.8%
Cc1ccc(S(=O)(=O)NCCc2nnc3ccc(SCC(=O)Nc4nc(C)cs4)nn23)cc1 | 12.9% | -0.7% | 4.6% | 0.6% | -1.3% | 0.5%
Cc1c(C(=O)Oc2cccc3ccccc23)cnn1-c1ccccc1 | ? | ? | 9.53µM* | ? | 21.8% | 8.91µM*
CCOc1ccccc1NC(=O)N1CCc2c(sc(C)c2CC)C1c1ccccc1 (stereo unspecified) | nt | nt | 0.0% | nt | nt | nt
NS(=O)(=O)c1cccc(NC(=O)c2ccc3nc[nH]c3c2)c1 | nt | -4.7% | 19µM* | -5.8% | -4.6% | -1.3%
COc1cccc(C(=O)Nc2cccc(C(=O)NC3=NN(c4c(Cl)cc(Cl)cc4Cl)C(=O)C3)c2)c1 | 8.7% | -0.9% | 9.53µM* | 17.4% | -1.8% | 9.2%
O=C(Nc1nccs1)C1CC=CCC1C(=O)OCC(F)(F)C(F)F (stereo unspecified) | nt | 17.3% | -4.9% | 3.7% | 0.0% | 0.3%
COc1ccc(NC(=O)Nc2nccs2)cc1 | 14.1µM* | ? | 6.75µM* | 21.0% | 4.6% | ?
COc1ccc(C(=O)/C=C/Nc2cc(C)on2)cc1 | 24.9% | ? | 6.01µM* | 2.51µM* | 2.24µM* | 6.51µM*
CCOc1ccc(N=Nc2c(N)[nH][nH]c2=O)cc1 | ? | ? | 10.7µM* | ? | ? | ?
Cn1c(O)c(N=NC(=O)CNC(=O)c2ccccc2)c2ccccc21 | nt | -3.2% | -1.7% | 0.3% | -4.0% | 9.4%
Cc1ccc(N=Cc2c(O)c3ccccc3oc2=O)cc1F | nt | 28.2% | 1.69µM* | 13.9% | -2.2% | -1.3%
